Reference: PubChem BioAssay AID493170 (National Center for Advancing Translational Sciences (NCATS), 2011)
Records with an inconclusive call do not appear. Unmarked numbers belong to inactive results. Activity calls are given as the source filed them. The call rests on the fitted dose curve; in most records, active means well fitted inhibition curve with a large enough effect; inconclusive means small, poorly fitted or top-dose-only effect, or effect the other way; inactive means flat fitted curve, though single readings scatter.

target: Ubiquitin carboxyl-terminal hydrolase 2 (Homo sapiens) (UniProt O75604); assay: Ub-rhodamine 110 based assay for inhibitors Ubiquitin-specific Protease USP2a; conditions: USP2a Ub-rhodamine110 cleavage, fluorescence; series mostly up to 38.3 µM; activity change, negative = inhibition: at the top concentration; further: nearly all actives have a fitted effect of over 50% in size
Sequence (O75604 whole entry, looked up): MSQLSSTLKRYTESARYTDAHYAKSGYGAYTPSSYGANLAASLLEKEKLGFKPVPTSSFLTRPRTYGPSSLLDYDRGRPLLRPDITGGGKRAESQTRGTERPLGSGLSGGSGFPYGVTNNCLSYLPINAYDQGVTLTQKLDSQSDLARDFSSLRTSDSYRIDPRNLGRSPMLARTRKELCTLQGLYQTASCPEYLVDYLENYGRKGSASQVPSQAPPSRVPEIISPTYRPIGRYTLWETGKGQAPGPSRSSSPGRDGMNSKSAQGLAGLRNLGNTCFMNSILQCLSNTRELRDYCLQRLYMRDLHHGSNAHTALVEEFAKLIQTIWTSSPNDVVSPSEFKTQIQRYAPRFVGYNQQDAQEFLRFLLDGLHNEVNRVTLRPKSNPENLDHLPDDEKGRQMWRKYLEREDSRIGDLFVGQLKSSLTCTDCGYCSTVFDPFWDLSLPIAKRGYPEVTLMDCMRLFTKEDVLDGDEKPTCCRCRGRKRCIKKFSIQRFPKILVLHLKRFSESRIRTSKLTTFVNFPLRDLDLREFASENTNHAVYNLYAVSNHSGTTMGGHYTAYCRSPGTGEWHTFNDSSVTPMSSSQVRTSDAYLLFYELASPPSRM
How it was run: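 5 nM USP2a preincubated with compounds for 30 min at RT in 20 mM Tris-HCl pH 8.0, 2 mM CaCl2, 2 mM beta-mercaptoethanol, 0.05% CHAPS. Cleavage of 150 nM Ub-rhodamine 110 read kinetically (Ex 485/Em 531) for 7 min.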
On the % scale 0 is the no-effect control and ±100 the full control effect; potency means the concentration at half of the fitted maximal effect.

Row | Structure (SMILES) | activity change, negative = inhibition [%] | Potency
1 | CCn1cc(C(=O)N2CCOCC2)c(=O)c2cc(S(=O)(=O)N(C)C)ccc21 | 3.51 | –
2 | CCOC(=O)C1CCCN(CC(=O)Nc2c(C(=O)OC)[nH]c3ccc(C)cc23)C1 (centres undefined) | -7.18 | –
3 | COc1cc(C(=O)OCC(=O)Nc2c(F)c(F)c(F)c(F)c2F)cc(OC)c1OC | 0.379 | –
4 | CCOC(=O)c1c(NC(C)=O)sc2c1CCCNC2=O | -1.65 | –
5 | O=C(CCCN1C(=O)c2ccccc2C1=O)NC1=NCCS1 | 2.18 | –
6 | O=C1c2ccccc2CCC12N=NCC2c1ccc(Br)cc1 (centres undefined) | -8.46 | –
7 | Cc1ccc(C(=O)NCCCc2ccccc2)s1 | -21.5 | –
8 | CCC(C)NC(=O)C1CN(S(=O)(=O)c2ccccc2)CCN1S(=O)(=O)c1ccccc1 (centres undefined) | -7.74 | –
9 | CCC1SC2=NC(C)=C(C(=O)OCCOC)C(c3ccc(C(=O)OC)cc3)N2C1=O (centres undefined) | -8.2 | –
10 | COc1ccc(-n2c(=S)[nH]c3cc(C(=O)NCc4ccc(F)cc4)ccc3c2=O)c(OC)c1 | -19.6 | –
11 | Cc1cc(-c2csc(NCc3ccccc3)n2)c(C)n1C | – | 8.91 µM (active)
12 | CC1CC(C)CN(C(=O)CSc2nnc(-c3ccc(Cl)cc3)o2)C1 (centres undefined) | 1.57 | –
13 | C#CCOCCOCCOCCNc1nc(N2CCN(C(=O)CCCCCCCCCCNC(=O)Cn3cc(CCCCCN)nn3)CC2)nc(N2CCN(C(=O)CCCCCCCCCCNC(=O)[C@H](CO)n3cc(CCCCCN)nn3)CC2)n1 | -12.4 | –
14 | N#C/C(=C\c1ccc(O)c(O)c1)C(=O)Nc1cccc2ncccc12 | – | 2.24 µM (active)
15 | O=C(C[n+]1ccc(C(=O)N/N=C/c2ccc(OCc3ccccc3)cc2)cc1)c1ccccc1 | – | 8.91 µM (active)
16 | O=C(O)c1cccc(S(=O)(=O)NNc2ccccc2C(F)(F)F)c1 | -7.76 | –
17 | Cc1c(N=C/C=C2\N(C)c3ccccc3C2(C)C)c(=O)n(-c2ccccc2)n1C | -6.56 | –
18 | CC(C(=O)Nc1ccc(C(=O)O)c(O)c1)N1C(=O)/C(=C\c2ccco2)SC1=S (centres undefined) | – | 10 µM (active)
19 | Cc1ccc([C@H]2C(C(=O)O)=CC[C@@H](c3ccc(Cl)cc3)N2S(=O)(=O)c2ccc(C)cc2)cc1 | – | 11.2 µM (active)
20 | CCCCCCCCCCOC(=O)Cn1c(COc2ccc(OC)cc2)[n+](C)c2ccccc21 | -10.1 | –

Row | Structure (SMILES) | activity change, negative = inhibition [%] | Potency
21 | O=C(CCS(=O)(=O)c1ccc(Br)s1)NC1CCCC1 | -7.53 | –
22 | CC(=O)Nc1ccc(Nc2cc(C)nc(Nc3ccc(NC(C)=O)cc3)n2)cc1 | -6.62 | –
23 | O=c1oc2ccccc2n1Cn1c(=O)oc2ccccc21 | -7.91 | –
24 | O/N=C/c1ccccc1OCc1ccccc1F | -7.11 | –
25 | O=C(CSc1nccc(=O)[nH]1)N1N=C2/C(=C/c3ccco3)CCCC2C1c1ccco1 (centres undefined) | – | 10 µM (active)
26 | COc1ccc(C(=O)Nc2ccc(N3CCCC3)cc2)cc1OC | -7.74 | –
27 | CC1CCCCN1CCNC(=O)CC1Oc2ccccc2NC1=O (centres undefined) | -15.9 | –
28 | CC(C)n1c(/C=C/[C@H](O)C[C@H](O)CC(=O)O)c(-c2ccc(F)cc2)c2ccccc21 | -10.4 | –
29 | O=C(Nc1cccc(-c2nn[nH]n2)c1)c1ccc(Br)s1 | -3.56 | –
30 | O=c1c2c3nc4ccccc4nc3n(Cc3ccccc3)c2ncn1Cc1ccco1 | – | 11.2 µM (active)
31 | O=C(CSc1nc2ccccc2[nH]1)Nc1ccc2c(c1)OCCO2 | -8.95 | –
32 | Cc1ccc(N=C2NC(=O)/C(=C/C=C/c3ccco3)S2)cc1 | – | 7.08 µM (active)
33 | CC(C)CC(c1nnnn1CC1CCCO1)N1CCN(c2nc3ccccc3s2)CC1 (centres undefined) | -9.59 | –
34 | COC1=CCC2([N+](=O)[O-])CN(CCO)CC1([N+](=O)[O-])C2 (centres undefined) | 3.44 | –
35 | O=S(=O)(NC1CCSc2ccccc21)c1ccccc1 (centres undefined) | -10.3 | –
36 | COc1ccc(/C=N/NC(=O)c2nn(-c3ccccc3)c(=O)c3c(N)scc23)cc1 | – | 10 µM (active)
37 | Cc1c(C(=O)NCc2c(F)cc(F)cc2F)oc2ccc(S(=O)(=O)N3CCOCC3)cc12 | -5.76 | –
38 | Cc1noc(C)c1NC(=O)Nc1ccc2c(c1)C(=O)N([C@H](C)CO)C[C@H](C)[C@@H](CN(C)S(=O)(=O)c1ccccc1)O2 | -2.56 | –
39 | CN(C)C=Nc1ncc2c3ccccc3n(CCN(C)C)c2c1C#N | -0.528 | –
